# Reference: PubChem BioAssay AID652040 (Broad Institute, 2013)
# Potency and affinity values are given separately. Calls of active or inactive are those of the source.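 The calls were made as follows: active = falling luciferase signal whose fitted half-maximal concentration is at most twice the top tested dose; inconclusive = flat inhibition between 30 and 70% or a poor curve fit; inactive = the rest.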
# Experiment: off-target signal loss in HeLa-CEM21 co-culture – HeLa F-luc CTL cells, cherry-picked, counter-screen for HIV-1 Env fusion inhibitor project, dose response (AID 652040);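 also: more negative values mean stronger loss of luciferase signal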
# Conditions: HeLa-F-luc CTL cells with CEM21, firefly luciferase counterscreen; series mostly up to 35 µM
row,Compound,outcome
1,CC(=O)Nc1ccc(C(=O)OCC(=O)NC(=O)NCc2ccccc2)cc1,inactive
2,COc1ccc(NS(=O)(=O)c2ccc3c(c2)OCCO3)cc1OC,inactive
3,O=C(Nc1nc(COc2ccccc2)cs1)C12CC3CC(CC(C3)C1)C2,inactive
4,CCOC(=O)[C@@H]1[C@H]2COc3cc(OC)ccc3[C@H]2N2C(=O)N(c3ccc(C(F)(F)F)cc3)C(=O)[C@]12C,inactive
5,O=C(NCc1ccccc1)c1ccc(C(=O)NCc2ccccc2)cc1,inactive
6,Cn1c(C(=O)N2CCN(c3nc4ccccc4s3)CC2)cc2sccc21,inactive
7,CCCCCCCCN1C(=O)[C@H](CC(=O)NCc2cccs2)C[C@@]2(C(=O)OCC)CCCC=C12,inactive
8,CC1CN(S(=O)(=O)c2cc(C(=O)NCCC3=CCCCC3)ccc2Cl)CC(C)O1 (configuration not stated),inactive
9,CCN(C1CCCCC1)S(=O)(=O)c1ccc(S(=O)(=O)NCc2ccncc2)cc1,inactive
10,CCn1c(/C=C/N(C)c2ccccc2)[n+](CC)c2ccc(Cl)cc21,inactive
11,COc1ccc(NC(=O)c2ccc(Cl)c(S(=O)(=O)N3CCc4ccccc4C3)c2)cn1,inactive
12,COc1cc(CSc2nnnn2-c2ccc(C)cc2)cc(OC)c1OC,inactive
13,Fc1ccc(-n2nnnc2-c2cnc(-c3cccs3)nc2C(F)(F)F)cc1,inactive
14,O=C(Nc1ccc(N2CCN(C(=O)c3ccc(Cl)cc3)CC2)cc1)c1ccc2c(c1)OCCO2,inactive
15,Cc1ccc(S(=O)(=O)NCC(=O)OCC(=O)NCc2ccc3c(c2)OCO3)cc1,inactive
16,CCn1ncc(C2=NOC(C(=O)Nc3ccc(C)cc3)C2)c1C (configuration not stated),inactive
17,O=C(NNC(=O)C(c1ccccc1)c1ccccc1)c1ccccn1,inactive
18,O=C(c1cccc(S(=O)(=O)N2CCN(c3ccccc3)CC2)c1)N1CCCC(C(F)(F)F)C1 (configuration not stated),inactive
19,CCN1CCN(S(=O)(=O)c2ccc(Cl)c(C(=O)Nc3ccccc3N3CCCC3)c2)CC1,inactive
20,CC(Cl)=CCn1c(NCCc2ccccc2)nc2c1c(=O)n(C)c(=O)n2C,inactive
21,CC(OC(=O)c1ccc(NC(=O)CC#N)cc1)C(=O)NCCC1=CCCCC1 (configuration not stated),inactive
22,COC(=O)C[C@H]1C=C[C@H](NC(=O)c2ccccn2)[C@@H](CO)O1,inactive
